Assay outcomes: PubChem, several laboratories
beta cell repl – MIN6 beta-cell proliferation induction | MIN6 cells proliferation, ATPlite luminescence, 48 h; cells starved in 0.2% serum; 100% = growth in 10% serum | proliferation, % at 10 µM | actives 0.29% (n = 330,000);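 active means compounds whose signal lies at least 3.5 SD above the mean of all wells on their plate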
A3A deaminase – inhibitors of human APOBEC3A DNA deaminase | P31941 | recombinant A3A, FAM/TAMRA ssDNA deamination fluorescence | inhibition, % at 20 µM | actives 0.41% (n = 330,000);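 active means at least 40% inhibition at 20 µM here, with at most 30% in a related deaminase screen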
Target sequence (P31941 whole entry, looked up): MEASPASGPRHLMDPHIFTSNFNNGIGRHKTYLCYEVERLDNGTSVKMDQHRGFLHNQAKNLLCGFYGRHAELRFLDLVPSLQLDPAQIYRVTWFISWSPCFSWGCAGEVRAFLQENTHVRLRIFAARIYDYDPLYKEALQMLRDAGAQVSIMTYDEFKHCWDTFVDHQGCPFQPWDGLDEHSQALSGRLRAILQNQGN
Bfl-1 A1 inh – inhibitors of the anti-apoptotic protein A1, read as caspase activation | caspase activation, % (test concentration not listed) | actives 0.066% (n = 330,000) | MEF A1-2A-BIM cells, Caspase-Glo 3/7 luminescence, 3 h; percent of clofoctol response, vehicle zero;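 active means over half of replicate activation scores above 10%, or exactly half above 10 with the replicate mean above 10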
APOBEC3G inh – blocks human APOBEC3G single-stranded DNA deamination; recombinant A3G, ssDNA deamination FAM/TAMRA fluorescence; inhibition, % at 20 µM; actives 0.28% (n = 330,000); AID 493012;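 active means inhibition of at least 40% at 20 µM, with no more than 30% in the related APOBEC3A deaminase screen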
Target sequence (Q9HC16 whole entry, looked up): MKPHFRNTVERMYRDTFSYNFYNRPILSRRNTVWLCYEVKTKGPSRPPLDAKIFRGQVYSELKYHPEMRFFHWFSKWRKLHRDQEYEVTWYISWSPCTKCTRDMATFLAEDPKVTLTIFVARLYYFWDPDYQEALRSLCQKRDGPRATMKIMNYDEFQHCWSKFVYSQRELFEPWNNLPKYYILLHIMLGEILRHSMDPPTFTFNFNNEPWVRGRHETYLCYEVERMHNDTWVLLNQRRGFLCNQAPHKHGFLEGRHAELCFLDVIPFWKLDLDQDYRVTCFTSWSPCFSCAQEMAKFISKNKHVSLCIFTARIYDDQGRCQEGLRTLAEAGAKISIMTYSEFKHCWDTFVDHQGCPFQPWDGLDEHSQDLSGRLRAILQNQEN
A3A conf – APOBEC3A (human) deaminase inhibition, confirmed; shares compounds with A3A deaminase; recombinant A3A, ssDNA deaminase UDG fluorescence assay; inhibition, % at 20 µM; actives 63% (n = 1,400); AID 493151;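 active means inhibition reaching a set limit, 80% of the first screen's cutoff, at 20 µM in any replicate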
UDG ctr A3A – UDG inhibition in APOBEC3A counter-screen | 1,000 tested, under 10 active | UDG counterscreen, FAM/TAMRA uracil oligo fluorescence | shares compounds with A3A deaminase | inhibition, % at 20 µM; call rule not given here
Hits are given with their value; - = inactive; . = no result given. The list is not random: actives were taken first. Their share in the collection is about 1.1%.

SMILES	beta cell repl	A3A deaminase	Bfl-1 A1 inh	APOBEC3G inh	A3A conf	UDG ctr A3A
COc1ccc(C(=O)NCc2nnc(SCC(=O)NCc3ccco3)o2)cc1	-	-	-	-	.	.
Cc1nnc(SCC(=O)Nc2cccc(Cl)c2)n1CC1CCCO1 (stereo not drawn)	-	-	-	-	.	.
O=C(NCC(c1ccco1)N1CCOCC1)c1c(F)cccc1F (stereo not drawn)	-	43	-	-	-	-
O=c1c2cc(O)c(O)cc2oc2cc(O)c(C3OC(CO)C(O)C(O)C3O)c(O)c12 (stereo not drawn)	-	-	-	-	.	.
COc1ccccc1NS(=O)(=O)c1cc(NC(=O)c2sccc2C)ccc1N1CCOCC1	-	-	-	-	.	.
CCn1c(-c2cc(Cl)ccc2OC)n[nH]c1=S	-	-	-	-	.	.
COc1cc(S(=O)(=O)N(Cc2cccnc2)Cc2cccc(OC)c2OC)ccc1-n1cnnn1	-	-	-	-	.	.
Cc1ccnc(NS(=O)(=O)c2ccc(NC(=O)Cc3cccs3)cc2)n1	-	54.2	-	-	61.4	-
CCN(C(=O)COC(=O)c1ccc([N+](=O)[O-])o1)c1cccc2ccccc12	-	-	-	-	.	.
CN(C)CCCN(C(=O)c1ccc([N+](=O)[O-])s1)c1nc2cc3c(cc2s1)OCCO3	-	-	-	-	.	.
COc1ccc(C(=O)NC(C)c2nnc(SCc3ccc(Cl)c(Cl)c3)n2C)cc1 (stereo not drawn)	-	57	-	-	60	-
Cc1ccc(N(CC(=O)NC2CCCCC2)C(=O)CCCC(=O)Nc2ccccn2)cc1	-	-	-	-	.	.
O=C(NC1CCCCC1)c1ccc(-c2cccc([N+](=O)[O-])c2)o1	-	-	-	-	.	.
O=C(CSc1nnnn1C1CC1)Nc1ccc(S(=O)(=O)N2CCOCC2)cc1	-	-	-	-	.	.
Cc1cccc2c(Cl)cc(=O)[nH]c12	-	-	.	-	.	.
CC[N+]1=CN(c2ccccc2)C(C)=CC1(C)C	-	61	-	-	-	.
COc1ccccc1NC(=O)COC(=O)c1cc2c(s1)CCC2	-	55.9	.	-	46.5	-
O=C(Cn1cnc2scc(-c3cccc([N+](=O)[O-])c3)c2c1=O)NCc1ccco1	-	-	-	-	.	.
CC(C)COC(=O)N1CC(O)CC1C(=O)Nc1ccc2c(c1)OCO2 (stereo not drawn)	-	53	-	-	81	-
COc1ccc(NC(=O)CNS(=O)(=O)c2ccc(Cl)cc2)cc1	-	-	-	-	.	.
COCCn1nnnc1C(c1cccs1)N1CCN(c2cc(C)ccc2C)CC1 (stereo not drawn)	-	-	-	-	.	.
Cc1nnc(SCC(=O)N2N=C(c3ccc(Cl)cc3)CC2c2ccco2)[nH]c1=O (stereo not drawn)	-	50	-	-	10	-
COc1ccc(NC(=O)CCCSc2ccccc2)cc1	-	42	-	-	-	.
Oc1ccccc1/C=N/[n+]1ccccc1	-	69	-	-	66	-
COc1ccc(NC(=O)COC(=O)CCSc2ccccc2)cc1	-	-	-	-	.	.
SMILES	beta cell repl	A3A deaminase	Bfl-1 A1 inh	APOBEC3G inh	A3A conf	UDG ctr A3A
CCCc1nc2sc3c(SCC(=O)NCc4ccco4)ncnc3c2c2c1CCC2	-	54.4	-	-	42.3	-
O=c1[nH]ncc2c3ccccc3n(Cc3ccccc3F)c12	-	43.5	-	-	-	-
COc1cc(OC)cc(C(=O)OCC(=O)Nc2cccc(S(=O)(=O)NC3=NCCCCC3)c2)c1	-	88	-	-	-	-
Clc1ccc(Sc2oc(/C=N/n3cnnc3)cc2Br)cc1	-	43.3	-	-	72.2	-
O=C(Cn1nc(C(=O)O)c2ccccc2c1=O)Nc1cc(C(F)(F)F)ccc1-n1cncn1	-	-	-	-	.	.
Nc1nnc(SCC(=O)N2CCN(Cc3ccccc3)CC2)s1	-	64.0	-	-	-	.
O=S(=O)(c1cccc(-c2n[nH]c(=S)n2-c2ccccc2Cl)c1)N1CCOCC1	-	-	-	-	.	.
O=C(O)c1cc(-c2ccc(/C=C3\NC(=O)N(c4ccccc4)C3=O)o2)ccc1Cl	-	58.4	-	-	35.2	-
Cc1cccc2cc(=O)[nH]c(C)c12	-	40.1	-	-	-	.
CCN(CC)C(=O)CSc1nc2c(sc(=S)n2-c2ccccc2)c(=O)n1-c1ccccc1OC	-	-	.	-	.	.
CCC[n+]1c(C)sc2c(OC)ccc(OC)c21	-	43.7	-	-	19.5	-
COc1cc(C(=O)NCc2ccco2)c(Br)c(OC)c1OC	-	51	-	-	-	-
C=CCn1c(CNC(=O)c2cccs2)nnc1SCC(=O)Nc1ccc(C(=O)O)cc1	-	48	-	-	-	.
CCN(C(=O)/C=C/c1ccc2c(c1)OCO2)c1ccccc1	-	-	-	-	.	.
CCC1=[N+](C)c2cccc3cccc(c23)N1C	-	65	-	-	78	-
c1ccc(-c2cc(-c3ccccc3)ncn2)cc1	-	-	-	-	.	.
O=C(Nc1ccc(Br)cc1)c1cccc(-n2cnnn2)c1	-	51	-	-	-	-
CS(=O)(=O)Nc1ccc(C2=NN(C(=O)c3ccccc3)C(c3cccs3)C2)cc1 (stereo not drawn)	-	-	-	-	.	.
CCOC(=O)N1CCN(C(=O)c2ccc(Cl)c(NC(=O)c3cccs3)c2)CC1	-	-	-	-	.	.
CN(CC(=O)Nc1cccc(F)c1)C(=O)c1ccc2c(c1)OCCO2	-	40.3	-	-	-	.
O=C(O)C1CCCCC1C(=O)Nc1cccc(Br)c1 (stereo not drawn)	-	94.3	-	-	90.9	.
O=C(C(=O)N1CCCCCC1)c1c[nH]c2ccccc12	-	-	-	-	.	.
CCCCNC(=O)[C@H]1C[C@H]1[C@@H](O)[C@H](CO)NC(=O)[C@H](Cc1ccccc1)NC(=O)OC(C)(C)C	-	66.1	-	-	-	-
O=C(O)CCC(=O)Nc1ccc2c(c1)Cc1cc(NC(=O)CCC(=O)O)ccc1-2	-	-	-	-	.	.
Cc1nnc(SCC(=O)Nc2nccs2)o1	-	-	-	-	.	.
SMILES	beta cell repl	A3A deaminase	Bfl-1 A1 inh	APOBEC3G inh	A3A conf	UDG ctr A3A
COc1ccccc1NS(=O)(=O)c1cc(NC(=O)C(C)C)ccc1N1CCCCC1	-	-	-	-	.	.
Cn1cccc1/C=N/n1c(-c2ccc(C(C)(C)C)cc2)n[nH]c1=S	-	-	-	-	.	.
O=C(CN(c1ccccn1)S(=O)(=O)c1ccccc1)N/N=C/c1cccc([N+](=O)[O-])c1	-	44.5	-	-	-	.
CCN(CC)C(=O)Cn1cc(SCC(=O)NC)c2ccccc21	-	83	-	-	-	.
CCOC(=O)N1CCN(C(=O)c2ccccc2NC(=O)COc2ccccc2)CC1	-	-	-	-	.	.
CCN1C(=NCc2cc(OC)c(OC)c(OC)c2)N[C@@H](c2ccccc2)[C@H](C(=O)OC)[C@H]1C	-	75.1	-	-	47.3	.
